# From the supplement of paper PMC10849652
# The full data set covers some 7,900 targets. This sample favours those with a hit. About 0.6% of all pairs of compound and target were hits. Values without a mark were called inactive.
# Columns and labels:
# Assay in all cases: log2 fold change, soluble protein after heating vs DMSO (PISA); higher = thermal stabilisation; K562 cells, 10 uM, 30 min; active = over 0.2 and 3.5 SD of the protein, either way, in both replicates (recomputed)
# [1] = compound: NC(=O)Nc1cc(-c2cccc(F)c2)sc1C(=O)N[C@H]1CCCNC1
# Procedure, shortened: (§1)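 Quantification of soluble protein used TMTpro 16plex LC-MS/MS, with channel sums equalised. Samples were the supernatant after 21,000xg for 90 min of pooled aliquots from K562 cells (2×10^6 cells/mL) treated with 10 μM compound for 30 min, heated for 3 min over 48°C-58°C, and extracted in PBS with 0.5% NP-40 at 4°C. Values, from duplicates, describe thermal stability against control samples on a log2 fold-change scale.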
# [2] = compound: NC(=O)c1cnc(N[C@@H]2CCCC[C@@H]2N)nc1Nc1cccc(-n2nccn2)c1
# Procedure, shortened: as §1
# [3] = compound: NC1(c2ccc(-c3nc4ccn5c(=O)[nH]nc5c4cc3-c3ccccc3)cc2)CCC1
# Procedure, shortened: as §1
# [4] = compound: NCC(=O)Nc1ccc(-n2nc(C(F)(F)F)cc2-c2ccc3c(ccc4ccccc43)c2)cc1
# Procedure, shortened: as §1
# entinostat = compound: Nc1ccccc1NC(=O)c1ccc(CNC(=O)OCc2cccnc2)cc1 [entinostat]
# Procedure, shortened: as §1
# vorinostat = compound: O=C(CCCCCCC(=O)Nc1ccccc1)NO [vorinostat]
# Procedure, shortened: as §1
# citarinostat = compound: O=C(CCCCCCNC(=O)c1cnc(N(c2ccccc2)c2ccccc2Cl)nc1)NO [citarinostat]
# Procedure, shortened: as §1
# silmitasertib = compound: O=C(O)c1ccc2c(c1)nc(Nc1cccc(Cl)c1)c1ccncc12 [silmitasertib]
# Procedure, shortened: as §1
# [5] = compound: O=C1NC(=O)C(c2cnc3ccccn23)=C1c1cn2c3c(cc(F)cc13)CN(C(=O)N1CCCCC1)CC2
# Procedure, shortened: as §1
# [6] = compound: c1cc(OCCN2CCCCC2)cc(-c2n[nH]c3ccc(-c4nnc[nH]4)cc23)c1
# Procedure, shortened: as §1
# UniProt Q96T23, sequence (Q96T23 whole entry, looked up): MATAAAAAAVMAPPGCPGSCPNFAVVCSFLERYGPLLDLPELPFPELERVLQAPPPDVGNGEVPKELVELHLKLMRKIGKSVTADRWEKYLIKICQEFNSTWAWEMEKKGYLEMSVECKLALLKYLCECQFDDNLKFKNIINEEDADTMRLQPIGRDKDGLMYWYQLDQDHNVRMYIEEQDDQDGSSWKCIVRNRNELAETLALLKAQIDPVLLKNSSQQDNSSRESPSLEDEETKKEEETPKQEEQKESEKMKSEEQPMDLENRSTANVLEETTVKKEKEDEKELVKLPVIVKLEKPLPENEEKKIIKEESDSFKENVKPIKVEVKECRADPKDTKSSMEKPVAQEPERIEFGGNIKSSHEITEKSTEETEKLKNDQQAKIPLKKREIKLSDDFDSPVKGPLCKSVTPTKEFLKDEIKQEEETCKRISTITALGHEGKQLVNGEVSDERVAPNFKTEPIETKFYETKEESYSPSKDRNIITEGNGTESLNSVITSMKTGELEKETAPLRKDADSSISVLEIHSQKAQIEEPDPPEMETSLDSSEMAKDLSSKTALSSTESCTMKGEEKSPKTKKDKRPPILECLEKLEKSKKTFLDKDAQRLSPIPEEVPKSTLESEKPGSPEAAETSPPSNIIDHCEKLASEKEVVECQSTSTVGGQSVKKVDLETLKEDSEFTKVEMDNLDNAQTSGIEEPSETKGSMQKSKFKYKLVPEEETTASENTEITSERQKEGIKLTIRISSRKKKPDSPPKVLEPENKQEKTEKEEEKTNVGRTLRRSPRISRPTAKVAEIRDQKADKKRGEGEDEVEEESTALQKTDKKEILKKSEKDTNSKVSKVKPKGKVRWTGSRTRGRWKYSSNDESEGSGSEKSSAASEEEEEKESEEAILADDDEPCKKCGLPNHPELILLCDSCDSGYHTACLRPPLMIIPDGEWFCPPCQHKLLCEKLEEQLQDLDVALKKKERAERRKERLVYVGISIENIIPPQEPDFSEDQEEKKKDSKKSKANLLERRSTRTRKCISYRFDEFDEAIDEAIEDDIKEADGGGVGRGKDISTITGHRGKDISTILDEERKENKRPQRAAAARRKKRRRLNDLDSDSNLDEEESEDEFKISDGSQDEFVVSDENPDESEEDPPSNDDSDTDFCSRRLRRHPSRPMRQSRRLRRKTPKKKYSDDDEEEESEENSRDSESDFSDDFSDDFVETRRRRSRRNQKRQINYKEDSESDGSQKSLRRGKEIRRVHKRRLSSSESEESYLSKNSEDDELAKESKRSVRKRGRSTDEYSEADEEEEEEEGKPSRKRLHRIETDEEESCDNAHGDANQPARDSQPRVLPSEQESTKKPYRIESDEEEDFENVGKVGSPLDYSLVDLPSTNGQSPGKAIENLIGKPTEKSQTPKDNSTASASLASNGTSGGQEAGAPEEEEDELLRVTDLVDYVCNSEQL
# UniProt Q6NUM9, sequence (Q6NUM9 whole entry, looked up): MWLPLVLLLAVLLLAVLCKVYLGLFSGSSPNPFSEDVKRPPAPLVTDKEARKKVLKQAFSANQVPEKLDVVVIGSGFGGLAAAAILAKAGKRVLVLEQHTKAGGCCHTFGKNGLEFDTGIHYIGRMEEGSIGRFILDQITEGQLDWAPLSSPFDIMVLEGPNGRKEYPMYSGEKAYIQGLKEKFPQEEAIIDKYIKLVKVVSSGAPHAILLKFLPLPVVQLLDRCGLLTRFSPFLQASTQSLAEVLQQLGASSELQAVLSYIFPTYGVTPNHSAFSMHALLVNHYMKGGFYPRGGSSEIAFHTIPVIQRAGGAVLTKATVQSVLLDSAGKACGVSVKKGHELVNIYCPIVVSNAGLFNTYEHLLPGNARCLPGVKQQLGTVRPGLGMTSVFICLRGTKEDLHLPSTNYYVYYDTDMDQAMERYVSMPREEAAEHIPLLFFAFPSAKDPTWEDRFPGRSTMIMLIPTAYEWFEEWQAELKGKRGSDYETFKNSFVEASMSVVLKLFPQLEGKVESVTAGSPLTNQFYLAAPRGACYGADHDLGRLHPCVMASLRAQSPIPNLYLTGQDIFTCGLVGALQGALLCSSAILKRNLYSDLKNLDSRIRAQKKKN
# UniProt Q15758, sequence (Q15758 whole entry, looked up): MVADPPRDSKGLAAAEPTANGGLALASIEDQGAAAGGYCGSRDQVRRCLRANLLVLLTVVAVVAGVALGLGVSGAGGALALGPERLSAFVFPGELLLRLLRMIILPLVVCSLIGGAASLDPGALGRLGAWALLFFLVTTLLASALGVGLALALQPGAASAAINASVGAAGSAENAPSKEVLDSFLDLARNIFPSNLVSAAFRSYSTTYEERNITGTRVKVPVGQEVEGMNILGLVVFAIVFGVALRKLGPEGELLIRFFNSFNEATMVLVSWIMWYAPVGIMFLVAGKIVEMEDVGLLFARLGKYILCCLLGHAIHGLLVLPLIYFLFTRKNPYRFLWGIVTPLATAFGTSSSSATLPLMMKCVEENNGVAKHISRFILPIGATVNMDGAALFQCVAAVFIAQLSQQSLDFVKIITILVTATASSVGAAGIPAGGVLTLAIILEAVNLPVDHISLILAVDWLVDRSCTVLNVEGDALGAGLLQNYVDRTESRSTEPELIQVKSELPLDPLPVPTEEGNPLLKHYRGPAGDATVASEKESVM
# UniProt O94885, sequence (O94885 whole entry, looked up): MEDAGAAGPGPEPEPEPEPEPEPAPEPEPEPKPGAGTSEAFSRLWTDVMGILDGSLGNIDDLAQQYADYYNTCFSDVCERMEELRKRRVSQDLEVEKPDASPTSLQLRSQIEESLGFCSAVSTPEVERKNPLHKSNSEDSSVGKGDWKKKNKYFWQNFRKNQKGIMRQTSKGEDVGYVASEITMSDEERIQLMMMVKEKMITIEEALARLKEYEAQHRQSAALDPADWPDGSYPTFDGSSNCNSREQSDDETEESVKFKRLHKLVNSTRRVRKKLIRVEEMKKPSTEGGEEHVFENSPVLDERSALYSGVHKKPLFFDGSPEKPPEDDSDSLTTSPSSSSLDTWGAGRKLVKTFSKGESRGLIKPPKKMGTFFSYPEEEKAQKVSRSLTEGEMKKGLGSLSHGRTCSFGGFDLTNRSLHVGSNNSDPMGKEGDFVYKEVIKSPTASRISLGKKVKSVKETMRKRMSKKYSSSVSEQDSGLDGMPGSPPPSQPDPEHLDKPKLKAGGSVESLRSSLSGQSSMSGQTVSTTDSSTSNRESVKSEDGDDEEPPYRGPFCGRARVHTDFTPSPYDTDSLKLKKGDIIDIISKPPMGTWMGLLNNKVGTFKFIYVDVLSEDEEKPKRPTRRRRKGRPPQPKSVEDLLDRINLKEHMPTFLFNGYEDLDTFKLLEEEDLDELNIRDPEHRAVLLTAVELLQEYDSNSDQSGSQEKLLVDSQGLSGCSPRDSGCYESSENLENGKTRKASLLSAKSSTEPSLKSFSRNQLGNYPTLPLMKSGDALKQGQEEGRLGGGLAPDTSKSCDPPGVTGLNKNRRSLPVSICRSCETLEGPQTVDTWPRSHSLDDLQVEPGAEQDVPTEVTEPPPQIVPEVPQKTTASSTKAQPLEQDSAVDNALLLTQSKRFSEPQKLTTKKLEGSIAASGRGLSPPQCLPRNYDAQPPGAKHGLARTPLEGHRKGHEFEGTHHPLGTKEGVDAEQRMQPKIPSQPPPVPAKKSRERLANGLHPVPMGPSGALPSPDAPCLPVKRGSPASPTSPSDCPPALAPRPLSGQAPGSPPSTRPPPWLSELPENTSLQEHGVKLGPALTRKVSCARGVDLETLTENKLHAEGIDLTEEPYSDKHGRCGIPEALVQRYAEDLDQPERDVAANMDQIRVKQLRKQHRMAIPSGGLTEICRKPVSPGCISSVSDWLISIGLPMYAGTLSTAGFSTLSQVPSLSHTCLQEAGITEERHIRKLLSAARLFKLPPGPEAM
# UniProt Q9BY42, sequence (Q9BY42 whole entry, looked up): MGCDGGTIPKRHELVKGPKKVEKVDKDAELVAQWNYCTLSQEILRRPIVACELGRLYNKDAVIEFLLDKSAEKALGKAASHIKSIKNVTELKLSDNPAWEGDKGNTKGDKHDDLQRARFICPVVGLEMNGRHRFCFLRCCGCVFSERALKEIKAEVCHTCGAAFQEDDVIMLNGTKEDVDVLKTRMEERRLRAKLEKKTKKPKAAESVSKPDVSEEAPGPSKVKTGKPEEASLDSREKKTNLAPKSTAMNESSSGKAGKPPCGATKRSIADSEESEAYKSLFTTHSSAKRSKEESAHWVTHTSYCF
# UniProt O14730, sequence (O14730 whole entry, looked up): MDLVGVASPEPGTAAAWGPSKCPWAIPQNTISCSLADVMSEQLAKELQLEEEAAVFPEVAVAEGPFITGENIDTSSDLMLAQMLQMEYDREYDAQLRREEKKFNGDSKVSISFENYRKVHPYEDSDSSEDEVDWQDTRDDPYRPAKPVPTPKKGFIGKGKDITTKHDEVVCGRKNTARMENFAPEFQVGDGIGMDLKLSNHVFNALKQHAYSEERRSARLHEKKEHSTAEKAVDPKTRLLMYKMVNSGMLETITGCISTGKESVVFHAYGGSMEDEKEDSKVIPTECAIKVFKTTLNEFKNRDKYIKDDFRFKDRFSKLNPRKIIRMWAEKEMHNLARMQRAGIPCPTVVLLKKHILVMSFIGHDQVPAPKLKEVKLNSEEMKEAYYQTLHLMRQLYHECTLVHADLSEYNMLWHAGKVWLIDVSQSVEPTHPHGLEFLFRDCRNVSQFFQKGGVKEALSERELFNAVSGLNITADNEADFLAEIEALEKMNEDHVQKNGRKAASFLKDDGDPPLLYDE
# UniProt O14796, sequence (O14796 whole entry, looked up): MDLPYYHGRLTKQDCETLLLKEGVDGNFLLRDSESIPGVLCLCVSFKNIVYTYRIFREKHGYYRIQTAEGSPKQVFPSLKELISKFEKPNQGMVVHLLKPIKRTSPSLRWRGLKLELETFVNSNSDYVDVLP
# UniProt O95059, sequence (O95059 whole entry, looked up): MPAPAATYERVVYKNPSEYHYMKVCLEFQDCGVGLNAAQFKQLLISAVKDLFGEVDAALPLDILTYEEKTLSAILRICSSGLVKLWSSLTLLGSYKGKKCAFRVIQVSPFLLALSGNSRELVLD
# UniProt Q8N0T1, sequence (Q8N0T1 whole entry, looked up): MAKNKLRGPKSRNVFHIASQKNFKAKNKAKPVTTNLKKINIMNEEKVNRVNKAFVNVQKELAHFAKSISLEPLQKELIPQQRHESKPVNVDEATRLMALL
Target,log2 fold change [1],log2 fold change [2],log2 fold change [3],log2 fold change [4],log2 fold change (entinostat),log2 fold change (vorinostat),log2 fold change (citarinostat),log2 fold change (silmitasertib),log2 fold change [5],log2 fold change [6]
RPS27A (UniProt P62979),0.024,0.16,0.286,0.177,-0.047,-0.007,-0.211,0.05,0.064,-0.06
SH3GL1 (UniProt Q99961),-0.049,-0.088,-0.106,-0.032,0.143,0.082,0.068,0.028,0.006,-0.041
RTF2 (UniProt Q9BY42),-0.134,0.012,0.124,-0.081,-0.023,-0.062,0.133,0.133,-0.189,0.028
RNASEH2A (UniProt O75792),-0.017,-0.06,-0.181,-0.109,0.037,-0.145,0.015,0.014,-0.208,-0.015
SESN2 (UniProt P58004),-0.069,-0.159,-0.129,-0.093,0.075,0.079,-0.081,0.108,-0.123,0.026
RBM27 (UniProt Q9P2N5),-0.151,-0.015,-0.058,-0.042,0.044,0.125,0.04,-0.078,-0.056,-0.064
RRP9 (UniProt O43818),0,0.053,0.14,0.08,-0.002,-0.035,0.003,0.069,0.112,-0.073
SEH1L isoform 1 (UniProt Q96EE3),0.007,-0.027,-0.014,-0.004,-0.04,0.022,0.064,0.076,-0.027,-0.065
SH2D1B (UniProt O14796),-1.1 (active),0.04,-0.135,-0.024,0.055,0.101,0.413,-0.111,-0.018,-0.062
SLC1A5 (UniProt Q15758),-0.057,0.117,0.155,0.03,-0.041,-0.039,-0.003,-0.016,-0.001,-0.03
RETREG3 (UniProt Q86VR2),0.046,-0.033,-0.047,0.048,0.007,-0.045,0.003,0.04,-0.086,-0.03
RBIS (UniProt Q8N0T1),-0.021,-0.029,0.02,0.02,0.019,0.014,0.092,-0.009,-0.002,-0.078
RETSAT (UniProt Q6NUM9),-0.058,-0.05,-0.028,-0.019,0.129,-0.048,0.028,-0.014,0.026,-0.047
SEC23IP (UniProt Q9Y6Y8),-0.049,-0.152,-0.221,-0.033,0.049,0.065,0.055,-0.03,-0.058,-0.063
SAMSN1 isoform 3 (UniProt Q9NSI8),-0.06,-0.067,-0.067,-0.028,0.099,0.009,0.06,0.063,-0.073,-0.025
SIRT2 (UniProt Q8IXJ6),-0.048,0.023,-0.07,-0.066,-0.02,-0.039,-0.022,-0.035,-0.035,0.033
SEC23A (UniProt Q15436),-0.004,0.064,-0.066,-0.015,-0.035,-0.02,-0.044,0.011,0.024,-0.097
RIC8A isoform 3 (UniProt Q9NPQ8),-0.035,-0.154,-0.126,-0.088,0.192,0.058,0.12,-0.005,0.084,-0.096
RPS2 (UniProt P15880),0.035,0.081,0.195,0.089,-0.036,0.001,-0.079,0.01,0.086,-0.189
SEC24A (UniProt O95486),-0.015,0,-0.108,-0.016,0.016,0.078,0,0.02,-0.092,-0.013

Target,log2 fold change [1],log2 fold change [2],log2 fold change [3],log2 fold change [4],log2 fold change (entinostat),log2 fold change (vorinostat),log2 fold change (citarinostat),log2 fold change (silmitasertib),log2 fold change [5],log2 fold change [6]
RPTOR (UniProt Q8N122),-0.026,-0.139,-0.243 (active),-0.021,0.009,0.007,0.056,0.085,-0.025,-0.008
RCN3 (UniProt Q96D15),-0.042,-0.027,0.105,-0.013,-0.027,-0.122,-0.063,-0.002,-0.039,0.12
SHROOM2 (UniProt Q13796),0.024,-0.09,0.275,0.006,-0.037,0.068,0.057,-0.141,-0.088,0.057
RPP14 (UniProt O95059),0.063,-0.006,-0.003,0.138,-0.065,-0.033,0.051,0.06,0.027,-0.107
RPRD1B (UniProt Q9NQG5),-0.058,-0.03,-0.087,-0.081,0.051,0.049,0.029,0.031,-0.346 (active),-0.049
ROCK2 (UniProt O75116),0.043,-0.044,-0.106,-0.017,0.031,0.08,0.013,0.096,0.017,0.06
RAD51 (UniProt Q06609),0.051,-0.019,-0.057,0.031,0.001,0.047,0.018,-0.003,-0.014,-0.012
SAFB2 (UniProt Q14151),0.116,0.084,0.255,0.043,-0.076,-0.016,-0.098,0.119,0.084,-0.038
RUNX1 isoform 8 (UniProt Q01196),-0.027,0.03,-0.092,0.187,-0.16,0.321,-0.249,0.119,0.082,0.051
SCAMP2 (UniProt O15127),-0.007,0.168,0.001,0.029,-0.001,-0.027,0.189,-0.002,0.109,-0.065
SLC12A9 (UniProt Q9BXP2),0.05,-0.142,-0.313 (active),-0.03,0.021,0.027,0.035,0.017,-0.081,-0.062
SLC18B1 (UniProt Q6NT16),-0.003,0.022,-0.093,-0.025,0.038,-0.162,0.019,0.076,0.044,-0.044
ROR2 (UniProt Q01974),-0.007,-0.01,-0.03,-0.04,0.004,0.003,0.078,-0.027,0.012,-0.151
RECQL (UniProt P46063),0.034,-0.076,-0.047,-0.033,0.001,0.045,0.092,-0.028,-0.019,-0.03
RAB3IL1 (UniProt Q8TBN0),0.041,-0.011,-0.025,-0.046,-0.019,-0.032,0.035,0.053,-0.038,0.008
SLBP (UniProt Q14493),0.043,0.051,-0.028,-0.005,0.018,0.085,0.035,0.007,0.064,0.035
RNF220 (UniProt Q5VTB9),0.01,-0.019,-0.002,-0.06,-0.037,0.052,0.043,0.025,-0.075,-0.038
RPS25 (UniProt P62851),-0.043,0.071,0.192,0.053,-0.072,0.032,-0.066,-0.061,0.107,-0.052
SETD3 (UniProt Q86TU7),-0.007,-0.019,-0.045,-0.002,-0.02,-0.035,-0.015,0.007,-0.022,0.031
SAAL1 (UniProt Q96ER3),-0.091,0.031,-0.207,-0.058,0.04,0.006,0.011,0.119,-0.04,-0.013

Target,log2 fold change [1],log2 fold change [2],log2 fold change [3],log2 fold change [4],log2 fold change (entinostat),log2 fold change (vorinostat),log2 fold change (citarinostat),log2 fold change (silmitasertib),log2 fold change [5],log2 fold change [6]
"SART3, A0A499FI31",-0.011,-0.105,-0.175,-0.054,0.055,0.1,0.098,0.114,-0.136,-0.02
SEC31A (UniProt O94979),-0.078,-0.024,-0.022,-0.099,0.041,0.003,0.042,0.063,-0.048,0.07
RARS2 (UniProt Q5T160),0.042,-0.035,-0.182,-0.043,0.03,0.029,0.048,0.006,-0.022,-0.053
SERINC3 (UniProt Q13530),-0.111,-0.027,-0.195,-0.267,-0.07,-0.044,-0.093,0.054,0.018,-0.031
RBM17 (UniProt Q96I25),0.021,0.037,0.003,-0.07,0.08,0.092,0.056,0.036,0.027,-0.127
RPS21 (UniProt P63220),0.022,0.018,0.114,-0.012,-0.061,-0.059,0.002,0.008,0.045,-0.015
RHOA (UniProt P61586),-0.01,0.036,0.204,0.123,-0.019,-0.16,-0.047,-0.136,-0.057,0.104
RPS19 (UniProt P39019),-0.008,0.075,0.186,0.079,-0.06,-0.007,-0.059,-0.014,0.051,-0.107
SASH1 (UniProt O94885),-0.08,-0.06,-0.053,-0.147,0.035,0.077,0.167,0.033,0.008,-0.218
RPS14 (UniProt P62263),0.056,0.142,0.149,0.08,-0.033,-0.106,-0.089,-0.041,0.209,-0.069
RIOK3 (UniProt O14730),0.047,-0.005,-0.061,0.015,-0.005,0.043,0.036,-0.011,0.057,-0.046
RPS3A (UniProt P61247),0.01,0.084,0.164,0.035,-0.04,0.041,-0.071,0.017,0.088,-0.131
RARS (UniProt P54136),0.098,-0.076,0.032,-0.01,0.041,0.115,0.028,0.107,0.325,-0.135
RDH10 (UniProt Q8IZV5),-0.033,-0.017,-0.016,0.015,0.015,-0.069,-0.019,-0.097,-0.039,0.012
RRP36 (UniProt Q96EU6),0.115,0.108,0.271,0.098,-0.073,-0.024,-0.04,0.143,0.264,-0.118
RSF1 (UniProt Q96T23),-0.17,-0.078,-0.246,-0.198,0.073,0.028,-0.087,0.04,-0.182,0.081
RBM26 isoform 2 (UniProt Q5T8P6),-0.001,0.031,-0.135,-0.103,0.141,0.103,0.193,-0.1,-0.05,0.017
RALY (UniProt Q9UKM9),-0.039,0.071,0.353,0.026,-0.02,-0.105,-0.064,0.128,0.072,-0.106
RAD50 isoform 2 (UniProt Q92878),-0.011,-0.042,-0.057,-0.064,0.038,-0.014,0.047,-0.008,-0.034,0.009
